Data reported in PubChem BioAssay (NCATS).
Results filed as inconclusive are left out. Unmarked numbers belong to inactive results. Active and inactive are the calls of the source. Calls come from the whole dose curve; as a rule, active = well fitted curve in the direction sought with a large enough effect; inconclusive = small, poorly fitted or top-dose-only effect, or another doubt; inactive = no such curve, though single readings can be large; an effect the other way counts as inactive or inconclusive.

Assay: Primary qHTS for inhibitors of nuclear receptor binding SET domain protein 2 (NSD2) in an isogenic RCH-ACV NSD2 p.E1099K mutant (9B) (AID 1645876)
Conditions: RCH-ACV NSD2 E1099K (9B) viability, CellTiter-Glo, 72 h; series mostly up to 44.9 µM; activity change, negative = viability loss: at the top concentration
% is set by controls: 0 for no effect and ±100 for the full control effect.
Note: nearly all actives have a fitted effect of over 70% in size.

Structure (SMILES) | activity change, negative = viability loss | outcome
C=C1CCC[C@]2(C)CC[C@@](O)(C(=C)C(=O)O)C[C@@H]12 | -12.5% | –
O=C(/C=C/c1ccc(O)cc1)O[C@@H]1C[C@@](O)(C(=O)O)C[C@@H](O)[C@@H]1O | – | inactive
C/C(=C/CO)CC[C@H]1[C@]2(C)C[C@H](O)CC(C)(C)[C@H]2CC[C@]1(C)O | – | inactive
CC(O)/C=C/C1(O)C(C)C(O)C(O[C@@H]2O[C@H](CO)[C@@H](O)[C@H](O)[C@H]2O)CC1(C)C (stereo partly drawn) | -6.08% [at 17.3 µM] | –
OC[C@@]1(O)CO[C@H](OC[C@H]2O[C@@H](OC(CCCCc3ccc(O)cc3)CCc3ccc(O)cc3)[C@H](O)[C@@H](O)[C@@H]2O)[C@@H]1O (stereo partly drawn) | – | inactive [at 17.3 µM]
C[C@@H]1O[C@@H](OC(=O)Cc2ccccc2)[C@H](O)[C@H](O)[C@H]1O | -3.72% | –
C=C1CCC(OC(C)=O)C2(C)CC3OC(=O)C(C)=C3CC12 (stereo not drawn) | -1.93% | –
COc1ccc(C2OCC3C(c4cc(OC)c5c(c4)OCO5)OCC23)cc1OC (stereo not drawn) | -8.26% [at 17.3 µM] | –
C=C1[C@@H]2CC[C@@]3(C)[C@H](c4ccoc4)OC(=O)C[C@]13O[C@H]1CC(=O)C(C)(C)[C@H](C(O)C(=O)OC)[C@]12C (stereo partly drawn) | -0.409% [at 17.3 µM] | –
O=C(O[C@H]1[C@H](Oc2ccc(O)cc2CO)O[C@H](CO)[C@@H](O)[C@@H]1O)c1ccccc1 | -3.74% [at 17.3 µM] | –
CC(C)=CCC[C@@](C)(O)[C@H]1CC[C@]2(C)[C@@H]1[C@H](O)CC1[C@@]3(C)CC[C@H](O[C@@H]4O[C@H](CO)[C@@H](O)[C@H](O)[C@H]4O[C@@H]4O[C@H](CO)[C@@H](O)[C@H](O)[C@H]4O)C(C)(C)[C@@H]3CC[C@]12C (stereo partly drawn) | – | inactive [at 17.3 µM]
O=C(O)/C=C/c1ccc2occc2c1O[C@@H]1O[C@H](CO)[C@@H](O)[C@H](O)[C@H]1O | – | inactive
CC(C)=CCC[C@](C)(O[C@@H]1O[C@H](CO[C@@H]2OC[C@H](O)[C@H](O)[C@H]2O)[C@@H](O)[C@H](O)[C@H]1O)[C@H]1CC[C@]2(C)[C@@H]1[C@H](O)C[C@@H]1[C@@]3(C)CC[C@H](O[C@@H]4O[C@H](CO)[C@@H](O)[C@H](O)[C@H]4O[C@@H]4O[C@H](CO)[C@@H](O)[C@H](O)[C@H]4O)C(C)(C)[C@@H]3CC[C@]12C | – | inactive [at 17.3 µM]
CC1OC(OC2C(OC3C(O[C@H]4CC[C@@]5(C)C(CC[C@]6(C)C5CC=C5C7CC(C)(C)CC(O)[C@]7(C)CC[C@]56C)C4(C)C)OC(C(=O)O)C(O)C3O)OCC(O)C2O)C(O)C(O)C1O (stereo partly drawn) | – | inactive [at 9.23 µM]
C[C@@H]1C(=O)O[C@H](C)[C@H]1C[C@@H](O)[C@](C)(O)[C@H]1CC[C@@]2(O)C3=CC(=O)[C@@H]4C[C@@H](O)[C@@H](O)C[C@]4(C)C3CC[C@]12C (stereo partly drawn) | 2.68% [at 17.3 µM] | –

Assay: Primary qHTS for inhibitors of nuclear receptor binding SET domain protein 2 (NSD2) in an RCH-ACV wild type WT cells (2C) (AID 1645877)
Conditions: RCH-ACV (leukaemia line) NSD2 WT (2C) viability, CellTiter-Glo, 72 h; series mostly up to 44.9 µM; activity change, negative = cell killing: at the top concentration

Structure (SMILES) | activity change, negative = cell killing | outcome
COC(=O)C1(C)CCCC2(C)c3ccc(C(C)C)cc3C(O)C(O)C12 (stereo not drawn) | -5.65% | –
OC[C@@]1(O)CO[C@H](OC[C@H]2O[C@@H](OC(CCCCc3ccc(O)cc3)CCc3ccc(O)cc3)[C@H](O[C@H]3OC[C@](O)(CO)[C@H]3O)[C@@H](O)[C@@H]2O)[C@@H]1O (stereo partly drawn) | – | inactive [at 17.3 µM]
CC(=O)OC1CCC2(C)C(CCC3(C)C2CC=C2C4CC(C)(C)CCC4(C)CCC23C)C1(C)C(=O)O (stereo not drawn) | -12.9% [at 17.3 µM] | –
COc1cc(/C=C/C(=O)O[C@@H]2C[C@](O)(C(=O)O)C[C@@H](O)[C@H]2O)ccc1O | 0.164% | –
C[C@H]1[C@H](C)CC[C@]2(C(=O)O)CC[C@]3(C(=O)O)C(=CCC4[C@@]5(C)CC[C@H](O[C@@H]6O[C@@H](C)[C@H](O)[C@@H](O)[C@H]6O)C(C)(C)C5CC[C@]43C)[C@H]12 (stereo partly drawn) | -8.47% [at 17.3 µM] | –
COC(=O)C(CC1(O)c2ccccc2N2C(=O)C(CC(C)C)NC21)n1cnc2ccccc2c1=O (stereo not drawn) | -6.62% [at 17.3 µM] | –
C[C@]1(O)CC[C@@H]2C(C(=O)O)=CO[C@@H](O[C@@H]3O[C@H](CO)[C@@H](O)[C@H](O)[C@H]3O)[C@@H]21 | -5.77% | –
C=C(C)[C@@]1(O)C[C@@]2(C)C(=CC1=O)CC[C@@H](O)[C@@H]2C | -11.4% | –
N#CC1C(=O)N=C(c2cc(Cl)ccc2O)C=C1c1cc(OCc2ccccc2)cc(OCc2ccccc2)c1 (stereo not drawn) | -8.39% | –
CC12CC(c3ccoc3)OC(=O)C1CCC1(C)C2CCC(O)C1(C)O (stereo not drawn) | -15.3% | –
CC1(C)CC[C@]2(C(=O)O[C@@H]3O[C@H](CO[C@@H]4O[C@H](CO[C@@H]5O[C@H](CO)[C@H](O)[C@H](O)[C@H]5O)[C@@H](O)[C@H](O)[C@H]4O)[C@@H](O)[C@H](O[C@@H]4O[C@H](CO)[C@@H](O)[C@H](O)[C@H]4O)[C@H]3O)[C@H](O)C[C@]3(C)C(=CCC4[C@@]5(C)CC[C@H](O[C@@H]6OC[C@@H](O)[C@H](O)[C@H]6O)[C@@](C)(C(=O)O)C5CC[C@]43C)[C@@H]2C1 (stereo partly drawn) | – | inactive [at 9.23 µM]
C/C=C(\C)C(=O)OC[C@H]1O[C@@H](O[C@H]2[C@@H](O[C@H]3O[C@H](CO)[C@@H](O)[C@H](O)[C@H]3O[C@@H]3O[C@H](CO)[C@@H](O)[C@H](O)[C@H]3O)O[C@H](COC(=O)/C(C)=C/C)[C@@H](O)[C@@H]2O)[C@H](O)[C@@H](O)[C@@H]1O | -10.7% [at 9.23 µM] | –
CC1(C)CCC2(C(=O)O)C(O)CC3(C)C(=CCC4C5(C)CCC(OC6OC(CO)C(O)C(O)C6OC6OC(CO)C(O)C(O)C6OC6OCC(O)(CO)C6O)C(C)(C)C5CCC43C)C2C1 (stereo not drawn) | 2.63% [at 9.23 µM] | –
COc1cc(-c2ccc(O)cc2)c(OC)c(O)c1C1=CC(=O)OC1CC(=O)O (stereo not drawn) | -26.4% | –
C[C@@H]1CC[C@]2(C(=O)O)CC[C@]3(C)C(=CCC4[C@@]5(C)C[C@@H](O)[C@@H](O)C(C)(C)C5CC[C@]43C)C2[C@]1(C)O (stereo partly drawn) | -17.5% [at 17.3 µM] | –
CC1(C)O[C@H]2CC(=O)OC[C@@]23C1=C(O)C(=O)[C@]1(C)C3CC[C@@]2(C)[C@H](c3ccoc3)OC(=O)[C@H]3O[C@]321 (stereo partly drawn) | 3.52% [at 17.3 µM] | –
C=CC(C)(O)CC/C=C(\C)C1CC=C(C)C(=O)O1 (stereo not drawn) | -25.4% | –
O=C(/C=C/c1ccc(O)c(O)c1)O[C@H]1[C@@H]2C=CO[C@@H](O[C@@H]3O[C@H](CO)[C@@H](O)[C@H](O)[C@H]3O)[C@@H]2[C@@]2(CO)O[C@@H]12 | 2.56% [at 17.3 µM] | –
C[C@]1(OC(=O)/C=C\c2ccc(O)cc2)C[C@@H](O)[C@]2(O)C=CO[C@@H](O[C@@H]3O[C@H](CO)[C@@H](O)[C@H](O)[C@H]3O)C12 (stereo partly drawn) | -17.3% [at 17.3 µM] | –

Structure (SMILES) | activity change, negative = cell killing | outcome
CC1CCC2C(C(=O)O)=CC3(O)CC(C)(C)CC123 (stereo not drawn) | -2.78% | –
C=C1CC23CC(=O)C4C(CO)(CO)CCCC4(C)C2CCC1C3 (stereo not drawn) | -18.7% | –
C[C@@H]1O[C@@H](O[C@@H]2[C@@H](O)[C@H](O[C@H]3[C@H](O[C@H]4CC[C@@]5(C)C(CC[C@]6(C)C5CC=C5[C@@H]7CC(C)(C)CC[C@]7(C(=O)O[C@@H]7O[C@H](CO)[C@@H](O)[C@H](O)[C@H]7O)CC[C@]56C)C4(C)C)O[C@H](C(=O)O)[C@@H](O)[C@@H]3O)OC[C@H]2O)[C@H](O)[C@H](O)[C@H]1O (stereo partly drawn) | -1.93% [at 9.23 µM] | –
O=C(O)c1cc(O[C@@H]2O[C@H](CO)[C@@H](O)[C@H](O)[C@H]2O)ccc1O | -0.2% | –
C=C1CCC[C@]2(C)CC[C@@](O)(C(=C)C(=O)O)C[C@@H]12 | -27.3% | –
O=C(/C=C/c1ccc(O)cc1)O[C@@H]1C[C@@](O)(C(=O)O)C[C@@H](O)[C@@H]1O | – | inactive
C/C(=C/CO)CC[C@H]1[C@]2(C)C[C@H](O)CC(C)(C)[C@H]2CC[C@]1(C)O | – | inactive
CC(O)/C=C/C1(O)C(C)C(O)C(O[C@@H]2O[C@H](CO)[C@@H](O)[C@H](O)[C@H]2O)CC1(C)C (stereo partly drawn) | -1.05% [at 17.3 µM] | –
OC[C@@]1(O)CO[C@H](OC[C@H]2O[C@@H](OC(CCCCc3ccc(O)cc3)CCc3ccc(O)cc3)[C@H](O)[C@@H](O)[C@@H]2O)[C@@H]1O (stereo partly drawn) | – | inactive [at 17.3 µM]
C[C@@H]1O[C@@H](OC(=O)Cc2ccccc2)[C@H](O)[C@H](O)[C@H]1O | -14.8% | –
C=C1CCC(OC(C)=O)C2(C)CC3OC(=O)C(C)=C3CC12 (stereo not drawn) | -6.33% | –
COc1ccc(C2OCC3C(c4cc(OC)c5c(c4)OCO5)OCC23)cc1OC (stereo not drawn) | -3.37% [at 17.3 µM] | –
C=C1[C@@H]2CC[C@@]3(C)[C@H](c4ccoc4)OC(=O)C[C@]13O[C@H]1CC(=O)C(C)(C)[C@H](C(O)C(=O)OC)[C@]12C (stereo partly drawn) | 3.69% [at 17.3 µM] | –
O=C(O[C@H]1[C@H](Oc2ccc(O)cc2CO)O[C@H](CO)[C@@H](O)[C@@H]1O)c1ccccc1 | 1.06% [at 17.3 µM] | –
CC(C)=CCC[C@@](C)(O)[C@H]1CC[C@]2(C)[C@@H]1[C@H](O)CC1[C@@]3(C)CC[C@H](O[C@@H]4O[C@H](CO)[C@@H](O)[C@H](O)[C@H]4O[C@@H]4O[C@H](CO)[C@@H](O)[C@H](O)[C@H]4O)C(C)(C)[C@@H]3CC[C@]12C (stereo partly drawn) | – | inactive [at 17.3 µM]
O=C(O)/C=C/c1ccc2occc2c1O[C@@H]1O[C@H](CO)[C@@H](O)[C@H](O)[C@H]1O | 3.88% | –
CC(C)=CCC[C@](C)(O[C@@H]1O[C@H](CO[C@@H]2OC[C@H](O)[C@H](O)[C@H]2O)[C@@H](O)[C@H](O)[C@H]1O)[C@H]1CC[C@]2(C)[C@@H]1[C@H](O)C[C@@H]1[C@@]3(C)CC[C@H](O[C@@H]4O[C@H](CO)[C@@H](O)[C@H](O)[C@H]4O[C@@H]4O[C@H](CO)[C@@H](O)[C@H](O)[C@H]4O)C(C)(C)[C@@H]3CC[C@]12C | – | inactive [at 17.3 µM]
CC1OC(OC2C(OC3C(O[C@H]4CC[C@@]5(C)C(CC[C@]6(C)C5CC=C5C7CC(C)(C)CC(O)[C@]7(C)CC[C@]56C)C4(C)C)OC(C(=O)O)C(O)C3O)OCC(O)C2O)C(O)C(O)C1O (stereo partly drawn) | 4.8% [at 9.23 µM] | –
C[C@@H]1C(=O)O[C@H](C)[C@H]1C[C@@H](O)[C@](C)(O)[C@H]1CC[C@@]2(O)C3=CC(=O)[C@@H]4C[C@@H](O)[C@@H](O)C[C@]4(C)C3CC[C@]12C (stereo partly drawn) | 4.77% [at 17.3 µM] | –
